Results published in PubChem BioAssay (Tox21).
Inconclusive results are not listed. Entries that show only a call come without a potency. The source made the active and inactive calls. Calls follow the shape of the dose curve; as a rule, active = well fitted cell-killing curve with a large enough effect in the repeat runs; inconclusive = weak or mixed curves, or effect the other way; inactive = flat fitted curve, though single readings scatter.

Experiment: cAMP Responsive Elements (CRE) small molecule agonists, cell-based qHTS assay: qHTS cell viability counter screen (AID 2060914);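 also: viability read after 3 h of compound exposure; nearly all actives have a fitted effect of over 50% in size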
Conditions: CRE-bla HEK293T viability, CellTiter-Glo luminescence, 5 h; series mostly up to 92.4 µM
From the text: National Center for Advancing Translational Sciences [NCATS]
Division of Preclinical Innovation [DPI]
U.S. Environmental Protection Agency [EPA]
National Institutes of Environmental Health Sciences [NIEHS]
National Toxicology Program [NTP]
U.S. Food and Drug Administration [FDA]
CREB (cyclic-AMP Responsive Element Binding Protein) is a cellular transcription factor. It binds to certain DNA sequences called cAMP Responsive Elements (CRE) and regulates the transcription of the genes. […] This cell line can be used to find agonists/antagonists of the cyclic AMP signaling pathway. The activation of the report gene under culture conditions can be detected by fluorescence intensity. This cell line has been used to screen the Tox21 10K compound library to identify agonists that induce oxidative stress. The cytotoxicity of the Tox21 compound library against the CRE-bla cell line was tested in parallel by measuring the cell viability using CellTiter-Glo assay (Promega, Madison, WI) in the same wells.
Tox21 Assay Protocol Summary:
CRE-bla Hek 293T cells were suspended in assay medium (DMEM containing 10% dialyzed FBS, 0.1 mM NEAA, 1 mM sodium pyruvate and 25 mM HEPES) and dispensed at 2,000 cells/5 uL /well into 1536-well black wall/clear bottom plates using a Multidrop Combi (ThermoFisher Scientific, Waltham, MA) dispenser. After the assay plates were incubated at 37 C/5% CO2 for 18 hrs, 23 nL of compounds dissolved in DMSO, positive controls or DMSO only was transferred to the assay plate by a pintool workstation (Kalypsys, San Diego, CA). After the plates were incubated at 37 C/5% CO2 for 3 hrs, 1 uL of LiveBLAzer B/G FRET substrate (Invitrogen, Carlsbad, CA) was added to each well using Bioraptr Flying Reagent Dispenser (FRD, Aurora Discovery, San Diego, CA). The plates were incubated at room temperature for 2 h, then fluorescence intensities were measured using an Envision plate reader (PerkinElmer, Shelton, CT) at Excitation 405nm, Emission 460nm and 530nm. The % activity was determined from the ratio of 460nm/530nm. For cell viability readout that measures cytotoxicity, 4 uL /well of CellTiter-Glo reagent was added into the assay plates using Bioraptr FRD. After 30 min incubation at room temperature, the luminescence intensity in the assay plates was measured using a ViewLux (PerkinElmer, Shelton, CT) plate reader.
Potency is read from the fitted curve at half-maximal effect.

| SMILES | Potency |
| --- | --- |
| CCC(=O)O[C@@H]1C[C@H]2CC[C@]1(C)C2(C)C | inactive |
| CCCCCCCCS(=O)(=O)Cl | inactive |
| CCOC(=O)Cc1cccc2ccccc12 | inactive |
| O=C(O)/C=C/c1cnc[nH]1 | inactive |
| CC(=O)C1C(=O)C=C(C)OC1=O (stereo not given) | inactive |
| CCCCCCOC(=O)C(C)C | inactive |
| C[C@]12CC[C@@H]3c4ccc(O)cc4CC[C@H]3[C@@H]1CC[C@H]2O | inactive |
| O=C(CCCN1CCC(O)(c2ccc(Cl)cc2)CC1)c1ccc(F)cc1 | inactive |
| CCOC(=O)c1ccccc1O | inactive |
| CCC1NC(=O)c2cc(S(N)(=O)=O)c(Cl)cc2N1 (stereo not given) | inactive |
| COc1ccc(-c2nc3ccc(C4=NNC(=O)CC4C)cc3[nH]2)cc1 (stereo not given) | inactive |
| CCN(CC)CCOc1ccc(/C(=C(\Cl)c2ccccc2)c2ccccc2)cc1 | inactive |
| C=CC(C)(O)CC/C=C(/C)CCC=C(C)C (stereo not given) | inactive |
| CC(C)c1cccc(C(C)C)c1N | inactive |
| CCOC(C)=O | 24.5 µM (active) |
| COc1ccc(C(C)=O)cc1 | inactive |
| C=CC(=O)NC(C)C | inactive |
| C1CNCCN1 | inactive |
| Cc1ccc(S(=O)(=O)NC(=O)NC2CCCCCCC2)cc1 | inactive |
| CC(C)c1cccc(C(C)C)c1NC(=O)NS(=O)(=O)c1cc(C(C)(C)O)co1 | inactive |

| SMILES | Potency |
| --- | --- |
| NC(Cc1c[nH]c2ccccc12)C(=O)O (stereo not given) | inactive |
| CNC(=O)c1cnn(-c2nc(N)c3ncn([C@@H]4O[C@H](CO)[C@@H](O)[C@H]4O)c3n2)c1 | inactive |
| CN(C(=O)c1c(O)c2ccccc2n(C)c1=O)c1ccccc1 | inactive |
| OCCO | inactive |
| Nc1cccc(S(=O)(=O)c2cccc(N)c2)c1 | inactive |
| CCCCC(CC)COC(=O)c1ccccc1O (stereo not given) | inactive |
| Cc1cnc(C)c(C)n1 | inactive |
| C=C(C)C(=O)OCCC(F)(F)C(F)(F)C(F)(F)C(F)(F)C(F)(F)C(F)(F)F | inactive |
| Cc1ccc(S(=O)(=O)Oc2ccc(N=Nc3ccc(-c4ccc(N=Nc5c(O)ccc6cc(S(=O)(=O)O)cc(S(=O)(=O)O)c56)c(C)c4)cc3C)cc2)cc1 | inactive |
| COc1ccc(/C=C/c2cc(OC)cc(=O)o2)cc1 | inactive |
| CC(C)OC(=O)OCOP(=O)(CO[C@H](C)Cn1cnc2c(N)ncnc21)OCOC(=O)OC(C)C | inactive |
| C=C(C)C(=O)Nc1ccc(Cl)c(Cl)c1 | inactive |
| COCCc1ccc(OCC(O)CNC(C)C)cc1 (stereo not given) | inactive |
| O=C(O)CS | inactive |
| O | inactive |
| CCN(CC)CCNC(=O)COc1ccc(OC)cc1 | inactive |
| CC(C)=CCCC(C)O (stereo not given) | inactive |
| N[C@H]1CN(c2c(F)cc3c(=O)c(C(=O)O)cn(C4C[C@H]4F)c3c2Cl)CC12CC2 (stereo not given in full) | inactive |
| CCC(=O)c1cccc(Cl)c1 | inactive |
| CSCC[C@H](NC(=O)[C@H](Cc1c[nH]c2ccccc12)NC(=O)CCNC(=O)OC(C)(C)C)C(=O)N[C@@H](CC(=O)O)C(=O)N[C@@H](Cc1ccccc1)C(N)=O | inactive |
